# Bioassay records from PubChem BioAssay.
# Only some compounds are listed: those with a hit (about 3.9% of all), similar ones and a draw of the others.
# GDH-TPI counter: counter-screen for M. tuberculosis FBA inhibitors: GDH-TPI coupled enzymes. GDH-TPI coupled enzyme counterscreen, NADH absorbance. 360,000 compounds, 1.2% hits. inhibition, % at 4.8 µM; in the data active = inhibition above about 30%;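 also: 0% = DMSO wells and 100% = wells lacking the enzyme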
# SARS 3CLpro inh: SARS-CoV 3CLpro protease inhibition | recombinant SARS-CoV 3CLpro, quenched FRET peptide cleavage | inhibition, % at 6 µM | P0C6X7 | 290,000 compounds, 0.14% hits | AID 1706; in the data active = inhibition above about 12%
# Vc quorum ag: induces V. cholerae light production without autoinducers; activation, % at 18.7 µM; V. cholerae BH1578 lux reporter, luminescence, 6 h; 350,000 compounds, 0.16% hits; in the data active = activation mostly above about 9.7%, no sharp cut-off
# PrPC surface inh: cell surface PrPC inhibition, primary TR-FRET screen; P04156; TR-FRET read-out; inhibition, % at 13.8 µM; 370,000 compounds, 0.43% hits; AID 720596; in the data active = inhibition above about 24%; also: 0% = median of the test wells and 100% = reference compound wells
# FBA Mtb inh: Mtb fructose-bisphosphate aldolase inhibition; P9WQA3; purified M. tuberculosis FBA, fluorescence read-out; inhibition, % at 1 µM; 360,000 compounds, 2.3% hits; AID 588726; in the data active = inhibition above about 27%;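 also: 0% = vehicle and 100% = reference inhibitor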
# Target sequence (P9WQA3 whole entry, looked up): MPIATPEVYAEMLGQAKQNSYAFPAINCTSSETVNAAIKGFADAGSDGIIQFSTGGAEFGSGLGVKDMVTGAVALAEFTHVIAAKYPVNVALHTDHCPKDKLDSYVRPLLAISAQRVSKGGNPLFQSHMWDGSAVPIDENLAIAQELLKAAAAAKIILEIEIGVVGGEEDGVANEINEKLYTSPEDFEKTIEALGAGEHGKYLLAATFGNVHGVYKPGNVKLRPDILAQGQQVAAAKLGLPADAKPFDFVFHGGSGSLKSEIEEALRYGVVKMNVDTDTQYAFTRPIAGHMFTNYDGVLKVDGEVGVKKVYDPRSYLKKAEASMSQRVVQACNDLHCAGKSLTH
# * = called active by the depositor; i = inactive; nt = no result given; + = active, no number.
SMILES,GDH-TPI counter,SARS 3CLpro inh,Vc quorum ag,PrPC surface inh,FBA Mtb inh
CCC(CO)Nc1ccn2nc(-c3ccccc3)cc2n1 (stereo not drawn),3,nt,-4,-6,18
CN(C)c1ccc(/C=N/NC(=S)NCc2ccccc2)cc1,32*,4,i,3,24
CCCCN1C(=O)C(CC(=O)NC2CC2)CC(C(=O)N2CCOCC2)=C1C (stereo not drawn),3,nt,i,4,-3
COc1cccc2cc(-c3ccccc3)c(=O)oc12,-1,2,i,-20,3
CCCCN1CN2Cc3cc(F)ccc3C2CS1(=O)=O (stereo not drawn),nt,nt,nt,0,nt
Cc1c(CC(=O)N[C@@H](C)C(=O)O)c(=O)oc2cc3c(cc12)CCC(C)(C)O3,26,0,-1,-6,+
Cc1ccc(C(=O)N/N=C\c2cccn2C)cn1,54*,-3,i,0,2
CSCCC(NC(=O)c1ccc(Cl)c([N+](=O)[O-])c1)C(=O)N1CCN(C/C=C/c2ccccc2)CC1 (stereo not drawn),-2,nt,0,-15,2
Nc1ccc(C(=O)N/N=C/c2cn(Cc3cccc(F)c3)c3ccccc23)cc1,32*,5,8,14,2
Cn1c(O)c(C=Nc2ccccc2)c(=O)n(C)c1=O,46*,-2,-1,-1,-3
Cc1cc(=O)oc2c3c(cc(OCC(=O)N[C@@H](Cc4ccccc4)C(=O)O)c12)OC(C)(C)CC3,22,7,0,9,+
CC(C)N=C(NC#N)SCc1ccc(Br)cc1,3,2,30*,13,-7
CC(C)n1ncc2c(C(=O)Nc3cccc(C#N)c3)cc(C3CC3)nc21,6,nt,0,4,-3
CC(C)(C)NS(=O)(=O)c1ccc2c(c1)oc(=O)c1cc(S(=O)(=O)NC(C)(C)C)ccc12,5,-1,0,1,-1
COc1cc2ccccc2cc1C(=O)Nc1ccccc1N1CCCC1,3,nt,i,13,+
COc1ccc(CCN2CCC(CN3C(=S)NC[C@@H]3Cc3ccccc3)CC2)cc1OC,nt,nt,nt,-4,nt
N#Cc1nc(-c2ccc(OCc3ccc(Cl)cc3)cc2)oc1N1CCOCC1,3,-1,1,-3,-1
O=C(N/N=C/c1ccc([N+](=O)[O-])cc1)c1[nH]ncc1Br,20,1,i,-26,+
COCCN(C(=O)COC(=O)c1ccco1)c1c(N)n(Cc2ccccc2)c(=O)[nH]c1=O,2,nt,-7,-8,-2
O=C(N/N=C\c1ccc(O)c([N+](=O)[O-])c1)C1COc2ccccc2O1 (stereo not drawn),70*,4,-1,-7,-7
CCOC(=O)N1C/C(=C\c2ccccc2)C(=O)/C(=C/c2ccccc2)C1,15,1,0,-3,0
CC1CCCCN1C(=O)C1COc2ccccc2O1 (stereo not drawn),1,-3,0,0,2
COc1cc(/C=N/NC2=NS(=O)(=O)c3ccccc32)ccc1OC(C)=O,34*,4,i,3,3
COC(=O)C1=C(C)NC2=C(C(=O)CC(C)(C)C2)C1c1cn(Cc2ccc(Br)cc2)nc1-c1ccccc1 (stereo not drawn),20,6,i,nt,19
C/C(=N\Nc1nc2ccccc2[nH]1)c1ccc2c(c1)OCO2,31*,1,-2,0,2
SMILES,GDH-TPI counter,SARS 3CLpro inh,Vc quorum ag,PrPC surface inh,FBA Mtb inh
O=C(N/N=C/C(Cl)=C/c1ccccc1)c1cnccn1,86*,-2,-1,-21,-6
Cc1ccc(/C=N/N=C2/NC(=O)C(CC(=O)Nc3ccc(Cl)cc3)S2)o1 (stereo not drawn),41*,-2,i,-9,-1
COC(=O)Cc1c(C)c2cc(Cl)c(OC(=O)c3ccco3)cc2oc1=O,2,0,nt,3,+
CC(=NCc1ccco1)c1c(O)n(C2CCCCC2)c(=O)[nH]c1=O,9,-1,i,15,1
COC(=O)Cc1c(C)c2ccc(OC(C)C)cc2oc1=O,30,-2,i,2,+
Cc1cc(-c2ccccc2)[nH]c(=O)c1S(=O)(=O)c1ccccc1,27,0,-3,-8,107*
CC(C)(C)OC(=O)NC1CCN(c2nc(-c3ccc(Br)cc3)cs2)CC1,nt,nt,nt,1,nt
CCOC(=O)c1nnc(-c2cccs2)nc1NC(C)C,31*,0,i,-14,-5
COc1cc2oc(=O)c(Br)c(C)c2c(OC)c1OC,29,-6,-3,20,0
Cn1nc(C(=O)NCC2COc3ccccc3O2)c2ccccc2c1=O (stereo not drawn),-3,nt,i,-4,1
COc1ccc(-c2cc(C(=O)NN=Cc3ccc(-c4ccccc4)cc3)[nH]n2)cc1,nt,nt,nt,5,nt
CCCCNC(=O)N(O)C1N(/N=C/c2ccco2)C(=S)SC1(C)C (stereo not drawn),44*,nt,1,-1,-2
COc1ccc2oc3c(ccc[n+]3C)c(=O)c2c1,nt,nt,nt,4,6
COCCCn1cc(CN2CC(N3CCCCC3)CS2(=O)=O)nn1 (stereo not drawn),nt,nt,nt,2,nt
O=C(O)CC1(CC(=O)Nc2ccc(F)c(Cl)c2)CCCCC1,7,4,-1,-7,-2
Cc1cccc(N2CCN(C(=O)c3cc(S(=O)(=O)N4CCOCC4)cn3C)CC2)c1C,-3,0,0,0,0
Cc1cccc(C2CC(c3ccccc3)Nc3nc(N)nn32)c1 (stereo not drawn),7,-4,0,4,5
CN1CC=C2C(C#N)=C(N)C(C#N)(C#N)C(CCc3ccccc3)C2C1 (stereo not drawn),0,3,-1,nt,39*
Cc1cccc2ccccc12,nt,nt,nt,0,nt
O=C(COC(=O)C12CC3CC(CC(C3)C1)C2)Nc1nccs1,3,9,i,2,1
CCc1cc(=O)oc2c3c(cc(OCC(=O)NCc4ccncc4)c12)OC(C)(C)CC3,16,0,0,5,+
COC(=O)c1ccc(/C=N/NC(=S)NC(C)C)cc1,48*,5,0,6,-3
CC(=Cc1ccccc1)C=C1SC(=S)N(CCCC(=O)Nc2ccc(C(=O)O)c(O)c2)C1=O,31*,nt,i,0,-4
CCn1c(N)c(C(=O)NC2CCCCC2)sc1=S,43*,0,i,-13,0
CCOC(=O)[C@H](CCc1ccccc1)N[C@@H](C)C(=O)N1Cc2cc(OC)c(OC)cc2C[C@H]1C(=O)O,nt,nt,nt,10,nt
COc1ccc(Cl)cc1Nc1cc(C)nc2ccccc12,3,nt,i,13,0
COC(=O)c1ccc2c(C(C)c3ccccc3O)c[nH]c2c1 (stereo not drawn),nt,nt,nt,-6,nt
Cc1c2c(n3c(nc4ccccc43)c1C#N)N(c1ccccc1)CC2,nt,-1,nt,nt,nt
